“And” between values parts separate entries of the source, which are not always exact repeats. Equal values may be shown once. A number with no mark means an inactive call. Inconclusive results are not listed. Entries that show only a call come without a potency. The source made the active and inactive calls. Unless noted, calls come from the whole dose curve; as a rule, active = well fitted curve in the direction sought with a large enough effect in the repeat runs; inconclusive = weak or mixed curves; inactive = no such curve, though single readings can be large; an effect the other way counts as inactive or inconclusive.
Experiments:
[1] = Human pregnane X receptor (PXR) small molecule agonists, qHTS cell viability counter screen (AID 1346977); note: nearly all actives have a fitted effect of over 50% in size; note: potency is the fitted concentration of half-maximal effect
Procedure, shortened: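 After a 5hr pre-incubation, PXR-Luc HepG2 cells received compounds plus positive control in DMSO and were kept 24hr at 37C. Cell viability was quantified by fluorescence from CellTiter-Fluor added for the final hour.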

[2] = Caspase-3/7 induction in HepG2 cells by small molecules, qHTS assay (AID 1346978); note: nearly all actives have a fitted effect of over 15% in size
Procedure, shortened: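 Wild-type HepG2 cells (2,000/well) were settled 5 h at 37 C, 5% CO2, then exposed to compounds in DMSO for 17 h. Caspase-3/7 activity was read by luminescence 30 min after adding Caspase-Glo 3/7 reagent at room temperature.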

[3] = Caspase-3/7 induction in CHO-K1 cells by small molecules, qHTS cell viability counter screen (AID 1346979); note: nearly all actives have a fitted effect of over 35% in size; note: potency is the fitted concentration of half-maximal effect
Procedure, shortened: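 Multiplexed with Caspase-Glo 3/7 in CHO-K1 cells, this counter screen added CellTiter-Fluor after 16hr of compound exposure and recorded fluorescence 1hr later.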

[4] = Caspase-3/7 induction in CHO-K1 cells by small molecules, qHTS assay (AID 1346980); note: nearly all actives have a fitted effect of over 15% in size
Procedure, shortened: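 Wild-type cells were seeded at 1,500 per well and settled 5 hr at 37 C, 5% CO2, then exposed to DMSO-dissolved compounds for 17 hr. Caspase-Glo 3/7 reagent was added, and luminescence was read after 30min at room temperature.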

[5] = Caspase-3/7 induction in HepG2 cells by small molecules, qHTS cell viability counter screen (AID 1346981); note: nearly all actives have a fitted effect of over 30% in size; note: potency is the fitted concentration of half-maximal effect
Procedure, shortened: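 HepG2, WT, 2,000 cells/well; 5 hr pre-incubation 37 C/5% CO2; compound pin-transferred from DMSO; 16 hr exposure; CellTiter-Fluor, 1 hr; fluorescence read.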

[6] = target: Nuclear receptor subfamily 1 group I member 2 (Homo sapiens) (UniProt O75469); assay: Human pregnane X receptor (PXR) small molecule agonists, qHTS assay (AID 1346982); note: nearly all actives have a fitted effect of over 35% in size; note: potency is the fitted concentration of half-maximal effect
Procedure, shortened: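 Luciferase signal from ONE-Glo (30 min, room temperature) measured activation of hPXR-driven CYP3A4 reporter expression in PXR-Luc HepG2 cells treated with compounds for 24 hr at 37 C.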

[7] = target: Acetylcholinesterase (Homo sapiens) (UniProt P22303); assay: Acetylcholinesterase (AChE) small molecule antagonists: colormetric cell-based qHTS assay (AID 1347395; calls by dose curve; note: nearly all actives have a fitted effect of over 30% in size; note: potency is the fitted concentration of half-maximal effect)
Procedure, shortened: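 In this cell-based qHTS, attached SH-SY5Y cells were treated with test chemicals for 30 min, after which acetylthiocholine hydrolysis was followed by DTNB colour development over 90 min at 37 C.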

[8] = target: Nuclear receptor subfamily 1 group I member 2 (Rattus norvegicus) (UniProt Q9R1A7); assay: Rat pregnane X receptor (rPXR) activation by small molecules, qHTS assay (AID 1346983); conditions: rPXR luciferase reporter cells, One-Glo luminescence, 24 h; hits give high values; note: nearly all actives have a fitted effect of over 20% in size
Procedure, shortened: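 Cell-based rPXR luciferase reporter assay, 2,000 cells per well, rested 5hr at 37 C before compound addition in DMSO, then 24 hr at 37 C. One-Glo reagent was added and luminescence read after 30 min at room temperature.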

[9] = target: Nuclear receptor subfamily 1 group I member 2 (Homo sapiens) (UniProt O75469); assay: CYP3A4 induction through human pregnane X receptor (PXR) by small molecules, qHTS assay (AID 1346984); note: nearly all actives have a fitted effect of over 40% in size
Procedure, shortened: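 Luminescence readout: luciferase signal after One-Glo (30 min, room temperature), following 3 h at 37C with 3uM final Luciferin-IPA P450 substrate. Cells were DPX-2 (HepG2, PXR/CYP3A4-luc co-transfected) dosed for 24 h.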

[10] = target: Nuclear receptor subfamily 1 group I member 2 (Homo sapiens) (UniProt O75469); assay: Human pregnane X receptor (PXR) activation by small molecules, qHTS assay (AID 1346985); note: nearly all actives have a fitted effect of over 40% in size; note: potency is the fitted concentration of half-maximal effect
Procedure, shortened: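 DPX-2 cells (HepG2 co-transfected with a PXR response element and a CYP3A4-promoter luciferase construct) were seeded at 2,000 per well, rested 5 hr at 37C, then exposed to DMSO-dissolved compounds for 24 hr. Activation was read as luciferase luminescence.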

Nuclear receptor subfamily 1 group I member 2 (Homo sapiens), sequence (O75469 whole entry, looked up): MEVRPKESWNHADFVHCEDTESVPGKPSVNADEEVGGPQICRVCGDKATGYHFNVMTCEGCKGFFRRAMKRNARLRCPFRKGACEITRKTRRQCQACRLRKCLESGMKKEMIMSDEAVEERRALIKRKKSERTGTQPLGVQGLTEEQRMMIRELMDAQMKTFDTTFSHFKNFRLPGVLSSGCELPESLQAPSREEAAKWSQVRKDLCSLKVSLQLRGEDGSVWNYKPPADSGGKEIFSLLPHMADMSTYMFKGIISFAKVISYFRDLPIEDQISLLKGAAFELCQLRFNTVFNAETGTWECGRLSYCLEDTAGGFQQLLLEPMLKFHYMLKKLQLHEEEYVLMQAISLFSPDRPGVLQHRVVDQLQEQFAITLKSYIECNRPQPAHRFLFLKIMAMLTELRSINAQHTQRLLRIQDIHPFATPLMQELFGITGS
Nuclear receptor subfamily 1 group I member 2 (Rattus norvegicus), sequence (Q9R1A7 whole entry, looked up): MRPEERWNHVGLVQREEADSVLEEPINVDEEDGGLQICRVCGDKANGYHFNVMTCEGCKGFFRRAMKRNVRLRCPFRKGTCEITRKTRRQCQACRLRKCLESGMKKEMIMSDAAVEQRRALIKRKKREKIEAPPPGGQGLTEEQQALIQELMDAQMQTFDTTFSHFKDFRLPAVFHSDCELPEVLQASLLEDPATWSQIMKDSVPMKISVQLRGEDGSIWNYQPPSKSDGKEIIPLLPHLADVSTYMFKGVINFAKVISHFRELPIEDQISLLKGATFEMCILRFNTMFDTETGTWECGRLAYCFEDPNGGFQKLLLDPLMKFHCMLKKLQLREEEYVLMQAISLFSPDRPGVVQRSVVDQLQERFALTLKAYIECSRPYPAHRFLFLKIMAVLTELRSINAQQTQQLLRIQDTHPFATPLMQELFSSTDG
Acetylcholinesterase (Homo sapiens), sequence (P22303 whole entry, looked up): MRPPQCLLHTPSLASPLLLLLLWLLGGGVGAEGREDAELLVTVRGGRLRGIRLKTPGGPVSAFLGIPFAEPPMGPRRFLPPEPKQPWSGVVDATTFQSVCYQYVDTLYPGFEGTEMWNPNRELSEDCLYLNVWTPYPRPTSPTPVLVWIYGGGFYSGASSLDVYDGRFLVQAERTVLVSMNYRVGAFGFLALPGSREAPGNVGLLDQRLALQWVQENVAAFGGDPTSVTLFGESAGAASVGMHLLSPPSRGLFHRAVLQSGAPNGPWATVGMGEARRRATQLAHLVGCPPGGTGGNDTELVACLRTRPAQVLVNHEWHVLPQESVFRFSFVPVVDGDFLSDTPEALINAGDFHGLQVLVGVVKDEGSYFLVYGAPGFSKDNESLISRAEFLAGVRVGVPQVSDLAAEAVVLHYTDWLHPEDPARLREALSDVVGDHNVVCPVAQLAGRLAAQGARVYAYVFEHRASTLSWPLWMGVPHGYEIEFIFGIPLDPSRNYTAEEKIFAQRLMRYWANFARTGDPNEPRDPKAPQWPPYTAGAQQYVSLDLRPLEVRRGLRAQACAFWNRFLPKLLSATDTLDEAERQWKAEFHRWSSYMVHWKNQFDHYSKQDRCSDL

Compound	Potency [1]	Potency [2]	Potency [3]	Potency [4]	Potency [5]	Potency [6]	Potency [7]	max activation [8] [%]	outcome [9]	Potency [10]
FC(Cl)(Cl)C(F)(Cl)Cl	inactive	inactive	inactive	inactive	inactive	inactive	inactive			
O=CC=O	inactive	inactive	inactive	inactive	inactive	inactive	inactive	-4.84	inactive	inactive
CC(C)C1(C)N=C(c2ncccc2C(=O)O)NC1=O (stereo unspecified)	inactive	inactive	inactive	inactive	inactive	inactive	inactive			
C[N+]1(CCF)[C@@H]2CC[C@H]1CC(OC(=O)C(O)(c1ccccc1)c1ccccc1)C2 (stereo partly specified)	inactive	inactive	inactive	inactive	inactive	inactive	inactive			
COc1cc(CC#N)cc(OC)c1OC	inactive	inactive	inactive	inactive	inactive	inactive	inactive			
O=C(N[C@H]1CN2CCC1CC2)c1ccc2c(c1)OCCO2	inactive	inactive	inactive	inactive	inactive	inactive				
CC[N+]1(CCOC(=O)C(O)(c2ccccc2)c2ccccc2)CCCCC1	inactive	inactive	inactive	inactive	inactive	inactive	inactive	0.456	inactive	inactive
CC(=O)OC(c1ccccc1)C(Cl)(Cl)Cl (stereo unspecified)	inactive	inactive	inactive	inactive	inactive	inactive	inactive			
O=C1NC(=O)C(=O)C(=O)N1	inactive	inactive	inactive	inactive	inactive	inactive	inactive			
O=C([O-])c1ccccn1.O=C([O-])c1ccccn1.O=C([O-])c1ccccn1.[Cr+3]	inactive	inactive	inactive	inactive	inactive	inactive	inactive			
CN1CC[C@]23c4c5ccc(O)c4O[C@H]2[C@@H](O)C=C[C@H]3[C@H]1C5	inactive	inactive	inactive	inactive	inactive	inactive				
NP(N)(=O)NC(=O)c1ccc(F)cc1	inactive	inactive	inactive	inactive	inactive	inactive	inactive	0.566	inactive	inactive
CN1C[C@H](C(=O)N[C@]2(C)O[C@@]3(O)[C@@H]4CCCN4C(=O)[C@H](Cc4ccccc4)N3C2=O)C=C2c3cccc4[nH]cc(c34)C[C@H]21	39.8 µM (active)	inactive	30.8 µM (active) and 18 µM (active)	inactive	30.8 µM (active) and 22.6 µM (active)	2.74 µM (active) and 4.03 µM (active)	1.01 µM (active) and 8.32 µM (active)	-2.24	inactive	2.51 µM (active)
CCC1(CC)C(=O)NC(=O)NC1=O	inactive	inactive	inactive	inactive	inactive	inactive	inactive	0.212	inactive	inactive
CCCC[N+]1(C)[C@@H]2CC(OC(=O)[C@H](CO)c3ccccc3)C[C@H]1[C@@H]1O[C@@H]12 (stereo partly specified)	inactive	inactive	inactive	inactive	inactive	inactive	inactive	-0.805	inactive	inactive
CC(C)(c1ccccc1)c1cc(-n2nc3ccccc3n2)c(O)c(C(C)(C)c2ccccc2)c1	inactive	inactive	inactive	inactive	inactive	inactive	inactive			
COc1ccccc1N1CCNCC1	inactive	inactive	inactive	inactive	inactive	inactive		-3.01	inactive	inactive
CN1C(=O)CN=C(c2ccccc2)c2cc([N+](=O)[O-])ccc21	inactive	inactive	inactive	inactive	inactive	inactive	inactive	8.45	inactive	
CCCCC(CC)COC(=O)c1c(Br)c(Br)c(Br)c(Br)c1C(=O)OCC(CC)CCCC (stereo unspecified)	inactive	inactive	inactive	inactive	inactive	16.8 µM (active)	inactive			
c1ccc2c(c1)-c1cccc3cccc-2c13	inactive	inactive	inactive	inactive	inactive					
O=[N+]([O-])O[C@H]1CO[C@H]2[C@@H]1OC[C@H]2O[N+](=O)[O-]	inactive	inactive	inactive	inactive	inactive	inactive	inactive	-0.141	inactive	inactive
CCOP(=S)(OCC)Oc1ccc(S(C)=O)cc1 (stereo unspecified)	inactive	inactive	inactive	inactive	inactive	38.6 µM (active)				
Cc1cnc(C2=NC(C)(C(C)C)C(=O)N2)c(C(=O)O)c1 (stereo unspecified)	inactive	inactive	inactive	inactive	inactive	inactive	inactive			
C[C@@H]1C[C@@H]([C@H](O)CC2CC(=O)NC(=O)C2)C(=O)[C@@H](C)C1	342 nM (active) and 1.22 µM (active) and 1.19 µM (active)	inactive	24.2 nM (active) and 68.6 nM (active) and 188 nM (active)	inactive	121 nM (active) and 1.72 µM (active) and 750 nM (active)					
CC[N+]1(C)CCCC(OC(=O)C(O)(c2ccccc2)c2ccccc2)C1 (stereo unspecified)	inactive	inactive	inactive	inactive	inactive	inactive	inactive	2.38	inactive	inactive
